Columns and labels:
Test in all cases: DAPPL (digital affinity profiling via proximity ligation, sequencing); 10 mM Tris-HCl pH 7.5, 50 mM NaCl, 1 mM DTT, 4% glycerol, room temperature, 30 min; GST-TFs on glutathione beads, 16-mer random dsDNA library, 0.1% formaldehyde crosslink after washing; high values mean tight binding
Settings in all cases: protein: recombinant; tags: N-terminal GST; dsDNA, one strand shown
ERF = target: T1, ERF (Homo sapiens, UniProt P50548 1-548)
T1 sequence: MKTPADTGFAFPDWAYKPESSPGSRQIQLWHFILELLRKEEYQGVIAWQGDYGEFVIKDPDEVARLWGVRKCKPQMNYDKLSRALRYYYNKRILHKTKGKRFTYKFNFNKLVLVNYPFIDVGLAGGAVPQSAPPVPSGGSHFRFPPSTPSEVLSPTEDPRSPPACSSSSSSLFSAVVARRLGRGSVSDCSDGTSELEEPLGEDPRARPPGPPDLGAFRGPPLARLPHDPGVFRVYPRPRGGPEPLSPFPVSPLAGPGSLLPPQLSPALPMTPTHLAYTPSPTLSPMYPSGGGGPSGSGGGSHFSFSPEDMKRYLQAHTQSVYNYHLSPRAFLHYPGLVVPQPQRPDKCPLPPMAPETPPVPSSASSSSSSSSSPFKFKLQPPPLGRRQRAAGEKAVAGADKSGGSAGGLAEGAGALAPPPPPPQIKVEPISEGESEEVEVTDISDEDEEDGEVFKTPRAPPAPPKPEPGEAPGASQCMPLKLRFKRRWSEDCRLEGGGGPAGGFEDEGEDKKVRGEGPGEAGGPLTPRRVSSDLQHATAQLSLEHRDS
Procedure, shortened: (§1)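 Binding signal is each hexamer's read frequency for a factor divided by its frequency in the tag-only sample. The factors were GST-fused human transcription factors from yeast, captured on glutathione beads, DNA-barcoded and pooled with that sample. Pools were incubated with 200 nmole of a random double-stranded 16-mer DNA library in Tris/NaCl/DTT/glycerol buffer at room temperature for 30 min, then washed, crosslinked with 0.1% formaldehyde, proximity-ligated with BsaI/T4 ligase (1 h, 37 °C), PCR-amplified and sequenced on an Illumina NextSeq500.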

ETV3L = target: T2, ETV3L (Homo sapiens, UniProt Q6ZN32 1-361)
T2 sequence: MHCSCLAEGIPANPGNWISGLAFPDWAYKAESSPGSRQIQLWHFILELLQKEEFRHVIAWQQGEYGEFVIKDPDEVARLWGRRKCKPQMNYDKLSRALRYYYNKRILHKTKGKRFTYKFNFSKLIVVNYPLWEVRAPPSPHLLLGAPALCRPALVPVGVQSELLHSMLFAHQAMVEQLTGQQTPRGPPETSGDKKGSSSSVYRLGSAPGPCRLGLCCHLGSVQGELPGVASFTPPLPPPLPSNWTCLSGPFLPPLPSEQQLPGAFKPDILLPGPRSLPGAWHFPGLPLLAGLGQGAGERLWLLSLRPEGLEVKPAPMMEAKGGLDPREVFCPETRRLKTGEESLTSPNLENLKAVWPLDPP
Procedure, shortened: as §1

ETS2 = target: T3, ETS2 (Homo sapiens, UniProt P15036 1-469)
T3 sequence: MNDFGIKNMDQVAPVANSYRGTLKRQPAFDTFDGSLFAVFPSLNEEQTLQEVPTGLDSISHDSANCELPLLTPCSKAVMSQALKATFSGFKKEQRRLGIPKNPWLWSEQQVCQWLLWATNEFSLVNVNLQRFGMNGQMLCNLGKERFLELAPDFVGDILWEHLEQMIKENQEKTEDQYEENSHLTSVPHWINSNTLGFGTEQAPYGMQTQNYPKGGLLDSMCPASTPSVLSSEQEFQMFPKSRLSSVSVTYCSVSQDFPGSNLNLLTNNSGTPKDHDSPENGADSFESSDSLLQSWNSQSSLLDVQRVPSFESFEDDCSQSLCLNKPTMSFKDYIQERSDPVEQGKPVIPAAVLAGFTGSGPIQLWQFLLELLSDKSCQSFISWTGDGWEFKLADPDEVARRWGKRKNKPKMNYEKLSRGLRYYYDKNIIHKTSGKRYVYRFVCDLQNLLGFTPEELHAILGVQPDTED
Procedure, shortened: as §1

SPDEF = target: T4, SPDEF (Homo sapiens, UniProt O95238 1-335)
T4 sequence: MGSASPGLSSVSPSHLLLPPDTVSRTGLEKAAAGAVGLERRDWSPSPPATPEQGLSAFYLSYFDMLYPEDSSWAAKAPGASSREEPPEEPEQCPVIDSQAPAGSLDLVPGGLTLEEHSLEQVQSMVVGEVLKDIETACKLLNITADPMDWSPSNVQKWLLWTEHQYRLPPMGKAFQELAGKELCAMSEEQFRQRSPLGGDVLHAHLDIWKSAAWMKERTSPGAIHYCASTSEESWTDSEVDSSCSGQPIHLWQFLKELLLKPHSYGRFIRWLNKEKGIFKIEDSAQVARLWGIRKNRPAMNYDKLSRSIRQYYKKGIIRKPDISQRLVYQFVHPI
Procedure, shortened: as §1

ETV7 = target: T5, ETV7 (Homo sapiens, UniProt Q9Y603 1-341)
T5 sequence: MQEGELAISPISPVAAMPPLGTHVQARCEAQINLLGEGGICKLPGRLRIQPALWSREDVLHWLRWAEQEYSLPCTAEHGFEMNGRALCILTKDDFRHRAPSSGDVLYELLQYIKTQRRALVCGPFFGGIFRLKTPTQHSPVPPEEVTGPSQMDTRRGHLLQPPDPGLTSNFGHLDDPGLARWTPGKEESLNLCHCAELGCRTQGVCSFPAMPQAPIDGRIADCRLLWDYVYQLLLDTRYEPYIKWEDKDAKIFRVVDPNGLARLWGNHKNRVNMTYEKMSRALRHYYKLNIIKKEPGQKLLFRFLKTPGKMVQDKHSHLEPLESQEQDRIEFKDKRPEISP
Procedure, shortened: as §1

ELF5 = target: T6, ELF5 (Homo sapiens, UniProt Q9UKW6-2 1-255)
T6 sequence: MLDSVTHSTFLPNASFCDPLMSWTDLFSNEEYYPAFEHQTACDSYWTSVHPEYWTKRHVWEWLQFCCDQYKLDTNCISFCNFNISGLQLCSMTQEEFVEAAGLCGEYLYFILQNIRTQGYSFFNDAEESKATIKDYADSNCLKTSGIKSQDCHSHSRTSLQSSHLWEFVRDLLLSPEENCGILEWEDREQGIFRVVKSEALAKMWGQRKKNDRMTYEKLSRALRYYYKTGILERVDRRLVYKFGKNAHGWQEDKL
Procedure, shortened: as §1

ETV3 = target: T7, ETV3 (Homo sapiens, UniProt P41162-2 1-143)
T7 sequence: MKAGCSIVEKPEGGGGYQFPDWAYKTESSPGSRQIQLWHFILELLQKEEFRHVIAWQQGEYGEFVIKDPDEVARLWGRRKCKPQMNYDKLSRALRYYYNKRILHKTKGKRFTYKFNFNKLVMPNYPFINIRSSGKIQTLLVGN
Procedure, shortened: as §1

ETV6 = ETV6 (Homo sapiens, UniProt P41212 1-452)
Sequence of ETV6 (P41212 whole entry): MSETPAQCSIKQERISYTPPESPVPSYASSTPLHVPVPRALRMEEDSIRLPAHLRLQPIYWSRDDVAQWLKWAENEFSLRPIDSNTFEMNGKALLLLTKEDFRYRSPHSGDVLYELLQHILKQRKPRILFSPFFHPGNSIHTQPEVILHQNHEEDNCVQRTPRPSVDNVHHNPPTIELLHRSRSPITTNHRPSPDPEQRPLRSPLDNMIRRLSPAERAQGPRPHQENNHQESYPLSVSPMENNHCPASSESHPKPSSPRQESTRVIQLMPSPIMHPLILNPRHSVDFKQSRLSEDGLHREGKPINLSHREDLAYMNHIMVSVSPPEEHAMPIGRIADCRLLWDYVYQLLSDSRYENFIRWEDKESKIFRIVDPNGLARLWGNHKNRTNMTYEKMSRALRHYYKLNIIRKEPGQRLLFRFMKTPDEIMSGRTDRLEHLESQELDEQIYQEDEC
Procedure, shortened: as §1

Row | Sequence | binding signal (ERF) | binding signal (ETV3L) | binding signal (ETS2) | binding signal (SPDEF) | binding signal (ETV7) | binding signal (ELF5) | binding signal (ETV3) | binding signal (ETV6)
1 | GATGCA | 1.2 fold enrichment (6-mer frequency, TF over GST control) | 1.14 fold enrichment (6-mer frequency, TF over GST control) | 1.16 fold enrichment (6-mer frequency, TF over GST control) | 1.47 fold enrichment (6-mer frequency, TF over GST control) | 1.04 fold enrichment (6-mer frequency, TF over GST control) | 1.1 fold enrichment (6-mer frequency, TF over GST control) | 1.16 fold enrichment (6-mer frequency, TF over GST control) | 1.02 fold enrichment (6-mer frequency, TF over GST control)
2 | TGCATA | 1.09 fold enrichment (6-mer frequency, TF over GST control) | 1.23 fold enrichment (6-mer frequency, TF over GST control) | 1.17 fold enrichment (6-mer frequency, TF over GST control) | 1.18 fold enrichment (6-mer frequency, TF over GST control) | 1.23 fold enrichment (6-mer frequency, TF over GST control) | 1.06 fold enrichment (6-mer frequency, TF over GST control) | 1.11 fold enrichment (6-mer frequency, TF over GST control) | 1.05 fold enrichment (6-mer frequency, TF over GST control)
3 | GCTGAA | 1.16 fold enrichment (6-mer frequency, TF over GST control) | 1.13 fold enrichment (6-mer frequency, TF over GST control) | 1.16 fold enrichment (6-mer frequency, TF over GST control) | 1.17 fold enrichment (6-mer frequency, TF over GST control) | 1.08 fold enrichment (6-mer frequency, TF over GST control) | 1 fold enrichment (6-mer frequency, TF over GST control) | 1.1 fold enrichment (6-mer frequency, TF over GST control) | 1.09 fold enrichment (6-mer frequency, TF over GST control)
4 | TTGCAA | 1.15 fold enrichment (6-mer frequency, TF over GST control) | 1.19 fold enrichment (6-mer frequency, TF over GST control) | 1.1 fold enrichment (6-mer frequency, TF over GST control) | 1.25 fold enrichment (6-mer frequency, TF over GST control) | 1.19 fold enrichment (6-mer frequency, TF over GST control) | 1.12 fold enrichment (6-mer frequency, TF over GST control) | 1.18 fold enrichment (6-mer frequency, TF over GST control) | 1.16 fold enrichment (6-mer frequency, TF over GST control)
5 | AAATGC | 1.27 fold enrichment (6-mer frequency, TF over GST control) | 1.26 fold enrichment (6-mer frequency, TF over GST control) | 1.25 fold enrichment (6-mer frequency, TF over GST control) | 1.3 fold enrichment (6-mer frequency, TF over GST control) | 1.34 fold enrichment (6-mer frequency, TF over GST control) | 1.33 fold enrichment (6-mer frequency, TF over GST control) | 1.18 fold enrichment (6-mer frequency, TF over GST control) | 1.35 fold enrichment (6-mer frequency, TF over GST control)
6 | GTATAA | 1.13 fold enrichment (6-mer frequency, TF over GST control) | 1.14 fold enrichment (6-mer frequency, TF over GST control) | 1.08 fold enrichment (6-mer frequency, TF over GST control) | 1.07 fold enrichment (6-mer frequency, TF over GST control) | 1.11 fold enrichment (6-mer frequency, TF over GST control) | 1.11 fold enrichment (6-mer frequency, TF over GST control) | 1.08 fold enrichment (6-mer frequency, TF over GST control) | 1.08 fold enrichment (6-mer frequency, TF over GST control)
7 | ATGGAA | 1.23 fold enrichment (6-mer frequency, TF over GST control) | 1.18 fold enrichment (6-mer frequency, TF over GST control) | 1.23 fold enrichment (6-mer frequency, TF over GST control) | 1.2 fold enrichment (6-mer frequency, TF over GST control) | 1.35 fold enrichment (6-mer frequency, TF over GST control) | 1.13 fold enrichment (6-mer frequency, TF over GST control) | 1.2 fold enrichment (6-mer frequency, TF over GST control) | 1.28 fold enrichment (6-mer frequency, TF over GST control)
8 | GCCTCA | 1.35 fold enrichment (6-mer frequency, TF over GST control) | 1.31 fold enrichment (6-mer frequency, TF over GST control) | 1.13 fold enrichment (6-mer frequency, TF over GST control) | 1.16 fold enrichment (6-mer frequency, TF over GST control) | 1.24 fold enrichment (6-mer frequency, TF over GST control) | 1.15 fold enrichment (6-mer frequency, TF over GST control) | 1.19 fold enrichment (6-mer frequency, TF over GST control) | 1.18 fold enrichment (6-mer frequency, TF over GST control)
9 | TACTGG | 1.16 fold enrichment (6-mer frequency, TF over GST control) | 1.11 fold enrichment (6-mer frequency, TF over GST control) | 1.08 fold enrichment (6-mer frequency, TF over GST control) | 1.05 fold enrichment (6-mer frequency, TF over GST control) | 1.12 fold enrichment (6-mer frequency, TF over GST control) | 1.04 fold enrichment (6-mer frequency, TF over GST control) | 1.11 fold enrichment (6-mer frequency, TF over GST control) | 1.15 fold enrichment (6-mer frequency, TF over GST control)
10 | TCCCGC | 1.47 fold enrichment (6-mer frequency, TF over GST control) | 1.44 fold enrichment (6-mer frequency, TF over GST control) | 1.34 fold enrichment (6-mer frequency, TF over GST control) | 1.5 fold enrichment (6-mer frequency, TF over GST control) | 1.65 fold enrichment (6-mer frequency, TF over GST control) | 1.59 fold enrichment (6-mer frequency, TF over GST control) | 1.37 fold enrichment (6-mer frequency, TF over GST control) | 1.5 fold enrichment (6-mer frequency, TF over GST control)
11 | CGTCAA | 1.13 fold enrichment (6-mer frequency, TF over GST control) | 1.09 fold enrichment (6-mer frequency, TF over GST control) | 1.16 fold enrichment (6-mer frequency, TF over GST control) | 1.15 fold enrichment (6-mer frequency, TF over GST control) | 1.09 fold enrichment (6-mer frequency, TF over GST control) | 1.08 fold enrichment (6-mer frequency, TF over GST control) | 1.06 fold enrichment (6-mer frequency, TF over GST control) | 1.15 fold enrichment (6-mer frequency, TF over GST control)
12 | GGAAGT | 2.56 fold enrichment (6-mer frequency, TF over GST control) | 2.86 fold enrichment (6-mer frequency, TF over GST control) | 3.2 fold enrichment (6-mer frequency, TF over GST control) | 2.97 fold enrichment (6-mer frequency, TF over GST control) | 2.91 fold enrichment (6-mer frequency, TF over GST control) | 3.88 fold enrichment (6-mer frequency, TF over GST control) | 3.42 fold enrichment (6-mer frequency, TF over GST control) | 3.88 fold enrichment (6-mer frequency, TF over GST control)
13 | CTCGTA | 1.23 fold enrichment (6-mer frequency, TF over GST control) | 1.43 fold enrichment (6-mer frequency, TF over GST control) | 1.37 fold enrichment (6-mer frequency, TF over GST control) | 1.2 fold enrichment (6-mer frequency, TF over GST control) | 1.11 fold enrichment (6-mer frequency, TF over GST control) | 1.28 fold enrichment (6-mer frequency, TF over GST control) | 1.23 fold enrichment (6-mer frequency, TF over GST control) | 1.2 fold enrichment (6-mer frequency, TF over GST control)
14 | CCTCTT | 1.59 fold enrichment (6-mer frequency, TF over GST control) | 1.71 fold enrichment (6-mer frequency, TF over GST control) | 1.56 fold enrichment (6-mer frequency, TF over GST control) | 1.57 fold enrichment (6-mer frequency, TF over GST control) | 1.51 fold enrichment (6-mer frequency, TF over GST control) | 1.75 fold enrichment (6-mer frequency, TF over GST control) | 1.67 fold enrichment (6-mer frequency, TF over GST control) | 1.68 fold enrichment (6-mer frequency, TF over GST control)
15 | TGTTTG | 1.4 fold enrichment (6-mer frequency, TF over GST control) | 1.35 fold enrichment (6-mer frequency, TF over GST control) | 1.32 fold enrichment (6-mer frequency, TF over GST control) | 1.25 fold enrichment (6-mer frequency, TF over GST control) | 1.39 fold enrichment (6-mer frequency, TF over GST control) | 1.29 fold enrichment (6-mer frequency, TF over GST control) | 1.35 fold enrichment (6-mer frequency, TF over GST control) | 1.41 fold enrichment (6-mer frequency, TF over GST control)
